Several values for one entry are separate records, joined by “and”; a condition that tells them apart may be missing. Equal entries are not always repeated. Inconclusive results are not listed. More than one record can exist for a structure, and the calls need not agree. Activity calls are given as the source filed them. Unless noted, calls come from the whole dose curve; as a rule, active = well fitted curve in the direction sought with a large enough effect in the repeat runs; inconclusive = weak or mixed curves; inactive = no such curve, though single readings can be large; an effect the other way counts as inactive or inconclusive.
Assays:
[1] = qHTS assay for small molecule agonists of the p53 signaling pathway (AID 651631; calls by dose curve; note: nearly all actives have a fitted effect of over 15% in size; note: potency is the fitted concentration of half-maximal effect); settings: HCT-116 p53RE-bla reporter, beta-lactamase FRET ratio, 16 h; series mostly up to 73.3 µM
Procedure, shortened: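 Stably transfected HCT-116 cells (beta-lactamase behind p53 response elements) get compounds after a 5 h settling period; 16 h later at 37 °C, FRET substrate is loaded and fluorescence read after 2 h.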

[2] = qHTS assay for small molecules that induce genotoxicity in human embryonic kidney cells expressing luciferase-tagged ATAD5 (AID 651632); settings: HEK293T ATAD5-luciferase induction, 16 h; series mostly up to 83.3 µM; note: nearly all actives have a fitted effect of over 15% in size; note: potency is the fitted concentration of half-maximal effect
Procedure, shortened: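 Cells were seeded at 2,000 per well, dosed with compound, and incubated 16 hr at 37C in 5% CO2. Luciferase activity was then quantified after a 30 min room-temperature incubation with Amplite.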

[3] = qHTS assay for small molecule agonists of the p53 signaling pathway - cell viability (AID 651633; calls by dose curve; note: nearly all actives have a fitted effect of over 30% in size; note: potency is the fitted concentration of half-maximal effect); settings: p53RE-bla HCT-116 viability, ATP luminescence, 16 h; series mostly up to 83.3 µM
Procedure, shortened: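 p53RE-bla cells were treated with compound for 16 hours at 37 C. Cytotoxicity was then measured as CellTiter-Glo luminescence after 30 min at room temperature.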

[4] = qHTS assay for small molecules that induce genotoxicity in human embryonic kidney cells expressing luciferase-tagged ATAD5 - cell viability (AID 651634; calls by dose curve; note: nearly all actives have a fitted effect of over 25% in size; note: potency is the fitted concentration of half-maximal effect); settings: HEK293T ATAD5-luc cells viability, CellTiter-Fluor, 15.5 h; series mostly up to 83.3 µM
Procedure, shortened: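 Cells (HEK293T, luciferase-tagged ATAD5) are seeded at 2,000 per well, dosed with compound or DMSO vehicle, and incubated 15.5 hr at 37C and 5% CO2. CellTiter-Fluor is added for 30 min before fluorescence is measured.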

[5] = qHTS assay for small molecule disruptors of the mitochondrial membrane potential (AID 720635); settings: HepG2 mitochondrial membrane potential, Mito-MPS dye ratio; series mostly up to 83.2 µM; note: potency is the fitted concentration of half-maximal effect
Procedure, shortened: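 HepG2 cells exposed to compound 1 hr at 37C, then Mito-MPS dye 30 min. Ratio read of aggregate (540/590 nm) versus monomer (490/535 nm) fluorescence.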

[6] = qHTS assay to test for compound auto fluorescence at 590 nm (red) in HepG2 cells (AID 720674); settings: HepG2 autofluorescence, red 540/590 nm, 1 h; series mostly up to 91.3 µM
Procedure, shortened: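 HepG2 cells, 2,000 per well in MEM with 10% FBS, attached overnight at 37 C, then got 23 nL compound or DMSO. After 1 hr at 37 C, 5% CO2, red fluorescence was read at 540/590 nm against Rose Bengal sodium as reference.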

[7] = qHTS assay to test for compound auto fluorescence at 535 nm (green) in HepG2 cells (AID 720675); settings: green autofluorescence 485/535 nm, 1 h; series mostly up to 91.3 µM
[8] = qHTS assay to test for compound auto fluorescence at 460 nm (blue) in HEK293 cells (AID 720678); settings: blue autofluorescence 405/460 nm; series mostly up to 91.3 µM
Procedure, shortened: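 Auto fluorescence in the blue band was quantified as triamterene equivalency. HEK293 cells were seeded at 2,000/well, dosed after a 4-5 hr attachment, and kept overnight at 37C before the 405/460 nm reading.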

[9] = qHTS assay to test for compound auto fluorescence at 590 nm (red) in HEK293 cells (AID 720679); settings: red autofluorescence 540/590 nm; series mostly up to 91.3 µM
Procedure, shortened: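 Autofluorescence equivalency to Rose Bengal sodium, 540/590nm, in HEK293 cells exposed overnight to 23 nL compound per well.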

[10] = qHTS assay for small molecule disruptors of the mitochondrial membrane potential - cell viability (AID 720634; calls by dose curve; note: nearly all actives have a fitted effect of over 20% in size; note: potency is the fitted concentration of half-maximal effect); settings: HepG2 viability, ATP luminescence (CellTiter-Glo), 1 h; series mostly up to 83.2 µM
Procedure, shortened: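 Cytotoxicity was measured by ATP quantitation in HepG2 wells that had first been treated with compound for 1 hr and stained with m-MPI dye; CellTiter-Glo incubation was 30 min at room temperature.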

Measured: Potency
% is set by controls: 0 for no effect and ±100 for the full control effect.

CC(C)(C)OO
not listed: [10]
inactive: all other assays above

CN(C)CCc1c[nH]c2cccc(O)c12
inactive: all assays above

CCCCCCCCCCCCCN1CC(C)OC(C)C1 (stereo unspecified)
not listed: [5]
inactive: all other assays above

Oc1ccc(C2(c3ccc(O)cc3)c3ccccc3-c3ccccc32)cc1
active: [1] 61.1 µM | [3] 172 nM | [5] 61.1 µM
not listed: [4] | [10]
inactive: all other assays above

CCOC(=O)C1(c2ccccc2)CCN(CCC(C#N)(c2ccccc2)c2ccccc2)CC1
active: [1] 3.76 µM and 26.6 µM | [3] 1.88 µM and 9.44 µM | [5] 13.3 µM and 26.6 µM
not listed: [10]
inactive: all other assays above

Clc1ccc(C(c2ccccc2Cl)C(Cl)(Cl)Cl)cc1 (stereo unspecified)
active: [1] 69 µM | [3] 54.8 µM and 40.2 µM
not listed: [5] | [10]
inactive: all other assays above

N#CSCSC#N
active: [1] 5.57 µM and 10.8 µM | [2] 19.8 µM and 30.3 µM | [3] 62.5 µM and 60.5 µM | [5] 62.5 µM and 48.1 µM
inactive: [6] | [7] | [8] | [9]

CC(C)CC(C)N (stereo unspecified)
not listed: [3]
inactive: all other assays above

CC(C)CCCCCOC(=O)c1ccccc1C(=O)OCCCCCC(C)C
not listed: [5] | [10]
inactive: all other assays above

ClC(Cl)=C(Cl)Cl
not listed: [5] | [9]
inactive: all other assays above

Cn1cc(C2=C(c3cn(C4CCN(Cc5ccccn5)CC4)c4ccccc34)C(=O)NC2=O)c2ccccc21
active: [1] 7.5 µM
not listed: [3]
inactive: all other assays above

CCCCCCCCCCCCCCCC[n+]1ccccc1
active: [1] 26.6 µM and 71.7 µM | [3] 67.6 µM [middle of 4 runs] | [4] 63.9 µM and 48.6 µM | [10] 63.9 µM and 60.3 µM | [5] 24.3 µM [middle of 4 runs]
inactive: [2] | [6] | [7] | [8] | [9]

CC(=O)O[C@H]1CC[C@@]2(C)C(=CC[C@@H]3[C@@H]2CC[C@]2(C)C(=O)CC[C@@H]32)C1
inactive and 54.5 µM (active): [5]
inactive: all other assays above

CNC(C)Cc1ccc2c(c1)OCO2 (stereo unspecified)
inactive: all assays above

CC(=O)OC1(c2ccccc2)CCN(CCc2ccccc2)CC1
not listed: [5]
inactive: all other assays above

Oc1ccc(C(c2ccc(O)cc2)(C(F)(F)F)C(F)(F)F)cc1
active: [1] 60.8 µM and 54.5 µM | [3] 68.2 µM and 43.3 µM | [5] 2.72 µM and 4.86 µM
not listed: [10]
inactive: all other assays above

COc1cc(N)c(Cl)cc1C(=O)NC1CN2CCC1CC2 (stereo unspecified)
not listed: [10]
inactive: all other assays above

BrCBr
not listed: [2] | [4]
inactive: all other assays above

CC(C)CC(C)(c1ccc(O)cc1)c1ccc(O)cc1
active: [3] 68.7 µM and 61.1 µM | [10] 34.4 µM and 27.3 µM | [5] 6.87 µM and 6.86 µM
not listed: [1] | [9]
inactive: all other assays above

Cc1cc(C)cc(OP(=O)(Oc2cc(C)cc(C)c2)Oc2cc(C)cc(C)c2)c1
active: [5] 49.3 µM
not listed: [3] | [10]
inactive: all other assays above
